# According to PubChem BioAssay (EPA / NIEHS):
# Activity calls are given as the source filed them. The calls were made as follows: active = hit-call score of the fitted dose curve at least 0.9, where 1 is the maximum; inactive = score below 0.9.
# Read-out: Matrix Metallopeptidase 1 (MMP1), MMP1 (gene 4312)
# Assay: BSK_hDFCGF_MMP1: BioMAP Diversity Plus: hDFCGF Assay for Matrix Metallopeptidase 1 (MMP1) Biomarker Activity (AID 2283064)
# Conditions: primary human foreskin fibroblasts; actives raise or lower the signal
# Protocol: BSK_hDFCGF is a cell-based, multiplexed-readout assay that uses foreskin fibroblast, a human skin primary cell, with measurements taken at 24 hours after chemical dosing in a 96-well plate.BSK_hDFCGF_MMP1 is an assay component measured in the BSK_hDFCGF assay. It measures MMP-1 antibody related to regulation of gene expression using ELISA technology.Data from the assay component BSK_hDFCGF_MMP1 was analyzed into 1 assay endpoint. This assay endpoint, BSK_hDFCGF_MMP1, was analyzed with bidirectional fitting relative to DMSO as the negative control and baseline of activity. Using a type of binding reporter, gain or loss-of-signal activity can be used to understand changes in the signaling as they relate to the gene MMP1. Furthermore, this assay endpoint can be referred to as a primary readout, because this assay has produced multiple assay endpoints where this one serves a signaling function. To generalize the intended target to other relatable targets, this assay endpoint is annotated to the protease intended target family, where the subfamily is matrix metalloproteinase.
# The levels of cell surface (or secreted, indicated by the prefix "s") biomarker endpoints were measured by ELISA. Overt cytotoxicity to cells in confluent adherent cultures (all systems other than the BT system) was assessed by measuring total protein levels using sulforhodamine B (SRB) staining in parallel cultures at the time of biomarker measurements, indicated as SRB endpoints. For proliferation assays for adherent cell types, individual cell types are cultured at sub-confluence and relative cell numbers quantified by SRB staining at time points optimized for each system (48 h: 3C and CASM3C systems; 72 h: BT and HDF3CGF systems; 96 h: SAg system). SRB was performed by staining cells with 0.1% SRB after fixation with 10% TCA and reading wells at 560 nm.Viability and proliferation of PBMC (T cells) was quantified by Alamar Blue reduction for the SAg and BT systems. For PBMC viability (referred to as PBMC Cytotoxicity within the assay endpoint names), cells were plated (75,000/well in a 96-well plate) and then chemical samples added for 1 h before addition of activators, SEB and TSST-1 (20 ng/mL final concentration each). Cells were incubated for 90 h. Then, Alamar Blue (20 uL/well) (Invitrogen, Cat DAL1100) was added for 6 h, and the plates were read with a fluorescence microplate reader at 546/580 nm (excitation/emission). For PBMC proliferation, cells were plated and activated as above but incubated for only 16 h prior to addition of Alamar Blue. Plates were read after 6 h.
Structure (SMILES),outcome,AC50
CCCCc1ccc2c(n1)[C@@H](c1ccc(OC)cc1C[C@H](C)C(=O)O)[C@H](C(=O)O)[C@H]2c1ccc2c(c1)OCO2,inactive,
COc1ccc(C)cc1N,inactive,
CCCCCCCCCCCCCCCCCC(=O)O,inactive,
CCCCOC(=O)CCCCCCCCC(=O)OCCCC,inactive,
CC1(C)CC(N=C=O)CC(C)(CN=C=O)C1 (stereo not given),inactive,
COc1ccc2c(c1)c(CC(=O)O)c(C)n2C(=O)c1ccc(Cl)cc1,inactive,
O=[N+]([O-])C(CO)(CO)CO,inactive,
Cc1ccc(C)c(O)c1C,inactive,
Cc1ccc(C)c(C)c1,inactive,
Nc1ccccc1N,inactive,
Cc1nc(-c2ccc3c(c2)CCN(CCC2CCC(NC(=O)/C=C/c4ccc(F)cc4)CC2)CC3)no1 (stereo not given),inactive,
O=c1c(O)c(-c2ccc(O)c(O)c2)oc2cc(O)cc(O)c12,inactive,
CC(CO)OC(C)CO (stereo not given) (tested in a mixture with another compound),inactive,
CCCCCC(=O)O,inactive,
CNC(=O)[C@H]1O[C@@H](n2cnc3c(NCc4cc(Cl)ccc4OCc4cc(C)no4)ncnc32)[C@H](O)[C@@H]1N,inactive,
Cc1ccc(N(C)C)cc1,inactive,
Cc1ccc(C(C)C)c(O)c1,inactive,
Cc1cccc(Nc2cc(Cl)nc(SCC(=O)O)n2)c1C,inactive,
O=C(N[C@@H](Cc1ccccc1)[C@@H](O)C(=O)N1C[C@@H](O)[C@@H](O)C1)c1cc2cc(Cl)ccc2[nH]1,inactive,
Clc1cc(Cl)c(Cl)cc1Cl,inactive,

Structure (SMILES),outcome,AC50
C[Si]1(C)O[Si](C)(C)O[Si](C)(C)O[Si](C)(C)O1,inactive,
Cc1ccccc1Cl,inactive,
O=c1[nH]cc(F)c(=O)[nH]1,inactive,
CCc1c(C(=O)NN2CCCCC2)nn(-c2ccc(Cl)cc2Cl)c1-c1ccc(Br)cc1,,3030 nM (active)
CCCCCCC(=O)OCC,inactive,
CCCCCCCCCCCCCCCC,inactive,
O=C(O)Cc1ccccc1Nc1c(Cl)cccc1Cl,inactive,
Cc1ccc(Cl)cc1,inactive,
CCOc1ccc2c(c1)C(C)=CC(C)(C)N2,inactive,
CCCCCCCC=O,inactive,
CCCCCCCCCCC,inactive,
COc1cc(-c2nc(NC(=O)c3cc4cc(C)cc(C)c4n3CC(=O)O)sc2CCC2CCCCC2)c(OC)cc1Cl,,471 nM (active)
COc1cc(C=O)ccc1O,inactive,
Cc1cc(=O)[nH]c(=S)[nH]1,inactive,
COc1cc(S(=O)(=O)O)c(C)cc1N=Nc1c(O)ccc2cc(S(=O)(=O)O)ccc12,inactive,
Cc1nc(C)nc(N2C[C@@H](C)N(c3ccnc([C@@H](C)O)n3)[C@@H](C)C2)n1,inactive,
CC=Cc1ccc(O)c(OC)c1,inactive,
Nc1ccc2c(c1)C(=O)c1ccccc1C2=O,inactive,
COCCOC[C@H](CC1(C(=O)NC2CCC(C(=O)O)CC2)CCCC1)C(=O)Oc1ccc2c(c1)CCC2 (stereo not given in full),inactive,
CC1=C(/C=C/C(C)=C/C=C/C(C)=C/CO)C(C)(C)CCC1,inactive,
